Source: PubChem BioAssay (NCI)
The panel holds about 79,000 compounds, 15% with a hit somewhere; the sample as a whole holds those more often. Active and inactive are the calls of the source. Cut-off read from the data, not from the text of the source: active = growth inhibition above about 70%; inactive = the rest.

How the values were obtained:
[1] = NCI Yeast Anticancer Drug Screen. Data for the rad52 strain (AID 147);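 note: 0% = growth of vehicle-treated control cultures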; details: S. cerevisiae rad52 mutant growth inhibition, stronger effect = higher value
Method in brief: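 DNA repair-defective yeast; compound exposure; growth scored against vehicle controls.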

[2] = NCI Yeast Anticancer Drug Screen. Data for the wt1 strain (AID 149);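 note: 0% = growth of vehicle-treated wt1 cultures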; details: S. cerevisiae wt1 strain (SPY 50644) growth inhibition, stronger effect = higher value
Method in brief: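 wt1 yeast, compound-treated; % growth inhibition vs vehicle control.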

[3] = NCI Yeast Anticancer Drug Screen. Data for the rad50EPP+ strain (AID 151);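 note: 0% = growth of vehicle-treated control cultures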; details: S. cerevisiae rad50 mutant strain, stronger effect = higher value
Method in brief: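 rad50EPP+ yeast treated with test compounds. Readout: growth vs vehicle control.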

[4] = NCI Yeast Anticancer Drug Screen. Data for the rad50 strain (AID 155);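 note: 0% = growth of vehicle-only cultures of the same strain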; details: S. cerevisiae rad50 strain growth inhibition, stronger effect = higher value
Method in brief: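 Genetically altered yeast (DNA repair pathway); compound treatment; growth inhibition vs vehicle ctrl.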

[5] = NCI Yeast Anticancer Drug Screen. Data for the mec2-1 strain (AID 157); details: S. cerevisiae mec2-1 strain, stronger effect = higher value
Method in brief: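 Growth inhibition is read against vehicle-treated controls after compound exposure of the mec2-1 yeast strain, which is defective in DNA damage repair or cell cycle control.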

[6] = NCI Yeast Anticancer Drug Screen. Data for the rad14 strain (AID 159);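 note: 0% = growth of vehicle-treated control cultures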; details: S. cerevisiae rad14 strain growth inhibition, stronger effect = higher value
Method in brief: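 Test compounds were applied to a repair-deficient yeast strain. Its growth was then compared with that of cultures given vehicle alone, and inhibition was expressed relative to those controls.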

[7] = NCI Yeast Anticancer Drug Screen. Data for the sgs1 mgt1 strain (AID 161);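 note: 0% = growth of cultures given vehicle only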; details: S. cerevisiae sgs1 mgt1 strain, stronger effect = higher value
Method in brief: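 Yeast cells carrying a defined DNA-repair defect were exposed to test compounds. Growth inhibition was measured relative to vehicle-treated controls.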

[8] = NCI Yeast Anticancer Drug Screen. Data for the CLN2oe strain (AID 163);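 note: 0% = growth of vehicle-only control cultures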; details: S. cerevisiae CLN2oe strain, stronger effect = higher value
Method in brief: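 Compound-treated yeast; growth vs vehicle ctrl = % inhibition. Genetically altered strain (cell-cycle control).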

[9] = NCI Yeast Anticancer Drug Screen. Data for the cln2 rad14 strain (AID 165);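 note: 0% = growth equal to vehicle treated cultures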; details: S. cerevisiae cln2 rad14 strain, stronger effect = higher value
Method in brief: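 Growth inhibition, relative to vehicle-treated controls, is the read-out. The test organism is a yeast strain with defined genetic alterations, cln2 rad14.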

[10] = NCI Yeast Anticancer Drug Screen. Data for the bub3 strain (AID 167); details: S. cerevisiae bub3 mutant strain, stronger effect = higher value
Method in brief: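 Yeast carrying a defined mutation is treated with each compound, and growth is compared with that of vehicle-exposed cells to give inhibition.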

[11] = NCI Yeast Anticancer Drug Screen. Data for the mlh1 strain (AID 171);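 note: 0% = growth of vehicle-treated control cultures of the same strain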; details: S. cerevisiae mlh1 strain growth inhibition, stronger effect = higher value
Method in brief: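 Compounds are applied to a genetically altered yeast strain, and its growth is compared with that of vehicle-treated cultures to give percent inhibition.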

[12] = NCI Yeast Anticancer Drug Screen. Data for the sgs1 strain (AID 173);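 note: 0% = growth of vehicle-only control cultures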; details: S. cerevisiae sgs1 mutant, stronger effect = higher value
Method in brief: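 Compounds applied to genetically altered yeast; growth compared with vehicle-treated cultures to give % inhibition.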

[13] = NCI Yeast Anticancer Drug Screen. Data for the mlh1 rad18 strain (AID 175); details: S. cerevisiae mlh1 rad18 strain growth inhibition, stronger effect = higher value
Method in brief: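 Cells of a genetically altered yeast strain, deficient in DNA damage repair, were treated with compound. Their growth was then compared with that of vehicle-treated cultures to give inhibition.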

[14] = NCI Yeast Anticancer Drug Screen. Data for the wt2 strain (AID 169);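 note: 0% = growth of vehicle-treated yeast cultures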; details: S. cerevisiae wt2 strain growth inhibition, stronger effect = higher value
Method in brief: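 Compound exposure of yeast; growth compared with vehicle controls; inhibition reported.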

[15] = NCI Yeast Anticancer Drug Screen. Data for the rad18 strain (AID 177); details: S. cerevisiae rad18 mutant growth inhibition, stronger effect = higher value
Method in brief: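 Compounds are applied to a repair-deficient yeast strain, and growth is compared with that of vehicle-treated cultures to give percent inhibition.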

[16] = at 5.0 µM (retest, dose inferred, filed as 0.5)
[17] = at 50.0 µM (retest, dose inferred, filed as 5.0)

Measured: growth inhibition

Cc1c2cc[n+](CCN3CCCCC3)cc2c(C)c2c1[nH]c1ccc(O)cc12
inactive: [1]; at 1.2 µM 19% | [1]; at 3.7 µM 44% | [2]; at 1.2 µM 2% | [2]; at 3.7 µM 2% | [2]; at 11.0 µM 5% | [2]; at 33.0 µM 6% | [2]; at 100.0 µM 29% | [3]; at 1.2 µM 4% | [3]; at 3.7 µM 16% | [3]; at 11.0 µM 62% | [4]; at 1.2 µM 17% | [4]; at 3.7 µM 47% | [4]; [16] 36% | [5]; at 1.2 µM -2% | [5]; at 3.7 µM 3% | [5]; [16] 25% | [5]; at 11.0 µM 5% | [5]; at 33.0 µM 15% | [5]; [17] 4% | [5]; at 50.0 µM 57.5% | [6]; at 1.2 µM 1% | [6]; at 3.7 µM 12% | [6]; at 11.0 µM 1% | [6]; at 33.0 µM 14% | [7]; [16] 2% | [7]; [17] 38% | [8]; at 1.2 µM -3% | [8]; at 3.7 µM -3% | [8]; at 11.0 µM -3% | [8]; at 33.0 µM 4% | [9]; [16] 5% | [9]; [17] 6% | [9]; at 50.0 µM 30.1% | [10]; at 1.2 µM -20% | [10]; at 3.7 µM 5% | [10]; [16] 16% | [10]; at 11.0 µM -4% | [10]; at 33.0 µM -5% | [10]; [17] 28% | [11]; at 1.2 µM -5% | [11]; at 3.7 µM -4% | [11]; at 11.0 µM 0% | [11]; at 33.0 µM 8% | [12]; at 1.2 µM -1% | [12]; at 3.7 µM -2% | [12]; at 11.0 µM 1% | [12]; at 33.0 µM 12% | [13]; [16] 3% | [13]; [17] 25%
active: [1]; at 11.0 µM 81% | [1]; at 33.0 µM 93% | [1]; at 100.0 µM 98% | [3]; at 33.0 µM 89% | [3]; at 100.0 µM 96% | [4]; at 11.0 µM 74% | [4]; at 33.0 µM 91% | [4]; [17] 97% | [4]; at 50.0 µM 97.8% | [4]; at 100.0 µM 98% | [5]; at 100.0 µM 98% | [6]; at 100.0 µM 93% | [7]; at 50.0 µM 89.2% | [8]; at 100.0 µM 72% | [10]; at 50.0 µM 90.5% | [10]; at 100.0 µM 97% | [11]; at 100.0 µM 97% | [12]; at 100.0 µM 94% | [13]; at 50.0 µM 81.8%

Cc1cccc(/C=N\NC(=S)N2CCCCC2)n1
active: [1]; at 11.0 µM 97% | [1]; at 33.0 µM 98% | [1]; at 100.0 µM 97% | [2]; at 3.7 µM 92% | [2]; at 11.0 µM 99% | [2]; at 33.0 µM 99% | [2]; at 100.0 µM 99% | [3]; at 11.0 µM 86% | [3]; at 33.0 µM 97% | [3]; at 100.0 µM 97% | [4]; [16] 98% | [4]; at 11.0 µM 97% | [4]; at 33.0 µM 97% | [4]; [17] 100% | [4]; at 50.0 µM 88.8% | [4]; at 100.0 µM 98% | [5]; at 3.7 µM 93% | [5]; [16] 97% | [5]; at 11.0 µM 98% | [5]; at 33.0 µM 99% | [5]; [17] 100% | [5]; at 50.0 µM 93.2% | [5]; at 100.0 µM 98% | [6]; at 3.7 µM 90% | [6]; at 11.0 µM 98% | [6]; at 33.0 µM 98% | [6]; at 100.0 µM 98% | [7]; [16] 97% | [7]; [17] 99% | [7]; at 50.0 µM 91.5% | [9]; [16] 98% | [9]; [17] 100% | [9]; at 50.0 µM 92.8% | [10]; at 3.7 µM 93% | [10]; [16] 97% | [10]; at 11.0 µM 98% | [10]; at 33.0 µM 99% | [10]; [17] 99% | [10]; at 50.0 µM 91.8% | [10]; at 100.0 µM 99% | [14]; at 3.7 µM 92% | [14]; at 11.0 µM 99% | [14]; at 33.0 µM 99% | [14]; at 100.0 µM 95% | [11]; at 11.0 µM 98% | [11]; at 33.0 µM 98% | [11]; at 100.0 µM 99% | [12]; at 3.7 µM 93% | [12]; at 11.0 µM 98% | [12]; at 33.0 µM 99% | [12]; at 100.0 µM 98% | [13]; [16] 98% | [13]; [17] 99% | [13]; at 50.0 µM 88.7% | [15]; at 3.7 µM 92% | [15]; at 11.0 µM 97% | [15]; at 33.0 µM 98% | [15]; at 100.0 µM 98%
inactive: [1]; at 1.2 µM -17% | [1]; at 3.7 µM 67% | [2]; at 1.2 µM -5% | [3]; at 1.2 µM -10% | [3]; at 3.7 µM -17% | [4]; at 1.2 µM 19% | [4]; at 3.7 µM 57% | [5]; at 1.2 µM -41% | [6]; at 1.2 µM -19% | [10]; at 1.2 µM -2% | [14]; at 1.2 µM 7% | [11]; at 1.2 µM -33% | [11]; at 3.7 µM 63% | [12]; at 1.2 µM 2% | [15]; at 1.2 µM -7%

COc1ccc(/C=C2\SC(=S)N(C=C3C(=O)NC(=S)NC3=O)C2=O)cc1OC
active: [1]; at 33.0 µM 83% | [1]; at 100.0 µM 89% | [2]; at 33.0 µM 79% | [2]; at 100.0 µM 94% | [4]; at 33.0 µM 80% | [4]; at 100.0 µM 88% | [5]; at 33.0 µM 91% | [5]; [17] 75% | [5]; at 50.0 µM 77.8% | [5]; at 100.0 µM 93% | [6]; at 33.0 µM 85% | [6]; at 100.0 µM 92% | [7]; [17] 76% | [7]; at 50.0 µM 85.8% | [8]; at 33.0 µM 85% | [8]; at 100.0 µM 90% | [11]; at 33.0 µM 89% | [11]; at 100.0 µM 89% | [12]; at 33.0 µM 94% | [12]; at 100.0 µM 93% | [15]; at 33.0 µM 82% | [15]; at 100.0 µM 89%
inactive: [1]; at 1.2 µM 12% | [1]; at 3.7 µM 15% | [1]; at 11.0 µM 47% | [2]; at 1.2 µM 4% | [2]; at 3.7 µM 6% | [2]; at 11.0 µM 25% | [3]; at 1.2 µM 0% | [3]; at 3.7 µM 7% | [3]; at 11.0 µM 37% | [3]; at 33.0 µM 56% | [3]; at 100.0 µM 59% | [4]; at 1.2 µM 3% | [4]; at 3.7 µM 3% | [4]; [16] -2% | [4]; at 11.0 µM 37% | [4]; [17] 65% | [4]; at 50.0 µM 49.8% | [5]; at 1.2 µM 10% | [5]; at 3.7 µM 14% | [5]; [16] -16% | [5]; at 11.0 µM 58% | [6]; at 1.2 µM 6% | [6]; at 3.7 µM 15% | [6]; at 11.0 µM 52% | [7]; [16] -6% | [8]; at 1.2 µM -11% | [8]; at 3.7 µM -1% | [8]; at 11.0 µM 39% | [9]; [16] -25% | [9]; [17] 33% | [9]; at 50.0 µM 37.6% | [10]; at 1.2 µM 6% | [10]; at 3.7 µM 8% | [10]; [16] 3% | [10]; at 11.0 µM 33% | [10]; at 33.0 µM 60% | [10]; [17] -1% | [10]; at 50.0 µM 44.3% | [10]; at 100.0 µM 59% | [11]; at 1.2 µM 0% | [11]; at 3.7 µM 10% | [11]; at 11.0 µM 51% | [12]; at 1.2 µM 11% | [12]; at 3.7 µM 29% | [12]; at 11.0 µM 61% | [13]; [16] 7% | [13]; [17] 69% | [13]; at 50.0 µM 68.3% | [15]; at 1.2 µM 16% | [15]; at 3.7 µM 34% | [15]; at 11.0 µM 60%
